Screening results from PubChem BioAssay.
HepG2 viability = qHTS for Inhibitors of TGF-b: Cytotox Counterscreen. AID 588856, 2011. actives 0.76% (n = 410,000). HepG2 CAGA-GFP viability, ATP luminescence, 18 h. Potency, µM (top dose mostly 46.1 µM), usual class: cytotoxic
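CellTiter-Glo luminescence gave cytotoxicity after 18 hours at 37 degrees C. The cells were HepG2 CAGA-GFP in 1% FBS DMEM, stimulated with 500 pg/mL TGF-beta after compound addition. %Activity was normalised to no-cell wells (complete cell-killing) and DMSO (no toxicity), and curves were fitted and classified.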
KB-3-1 tox = qHTS assay for MDR1-selective chemotherapeutics: Primary screen using the parental adenocarcinoma cell KB-3-1. KB-3-1 viability, CellTiter-Glo ATP luminescence, 72 h. Potency, µM (highest dose often 46.1 µM), hits mostly cytotoxic. actives 1.4% (n = 400,000). AID 1347075, 2019; note: nearly all actives have a fitted effect of over 60% in size
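Cells are dispensed, compounds pinned in, plates held at 37 °C for 72 h, then CellTiter-Glo is added and luminescence read after 10 minutes. Cell line: parental KB-3-1 in phenol-red-free DMEM, 10% FBS.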
TGFb inhibitor = qHTS for Inhibitors of TGF-b; HepG2 CAGA-GFP TGF-b/SMAD3 reporter, GFP fluorescence, 18 h; TGF-beta stimulated, 500 pg/mL final; Potency, µM (doses to about 46.1 µM), actives largely listed as inhibitors; actives 1.2% (n = 410,000); note: nearly all actives have a fitted effect of over 65% in size
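Read-out: total well GFP (ex488/em500-530) summed from mean per-cell fluorescence. Cells: HEPG2 CAGA-GFP, 1% FBS DMEM, 18 h at 37 degrees C with 500 pg/mL final TGF-beta. Unstimulated wells served as the full-inhibition control; stimulated DMSO wells = 0%.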
KB-V1 MDR tox = qHTS assay for MDR1-selective chemotherapeutics: Primary screen using the drug-selected MDR subline cells KB-V1 | KB-V1 MDR cells viability, CellTiter-Glo, 72 h | actives 3.4% (n = 400,000) | AID 1347076, 2019 | Potency, µM (doses to about 46.1 µM), hits mostly cytotoxic; note: nearly all actives have a fitted effect of over 60% in size
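Potencies derive from concentration-effect curves fitted to normalized luminescence (CellTiter-Glo) of KB-V1 cells treated for 72 h at 37 degrees C in phenol-red-free DMEM containing 10% FBS.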
ATXN2 expr inh = Primary qHTS for Inhibitors of ATXN expression. HEK-293 ATXN2-luciferase reporter, luminescence, 24 h. Potency, µM (doses to about 57 µM), hits mostly inhibitors. actives 0.72% (n = 360,000). AID 1745845, 2022; note: nearly all actives have a fitted effect of over 55% in size
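qHTS (up to 57 uM final) was run with 24 h compound exposure of reporter cells at 37 °C. Each well was multiplexed: SteadyGlo luminescence measured ATXN2-luciferase expression after a fluorogenic Gly-Phe-AFC viability readout (25 uM final).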
S2 tox = Viability Counterscreen for Primary qHTS for Inhibitors of ATXN expression | S2 cells (HEK-293 line with an ATXN2-luciferase reporter) viability, CellTiter-Fluor protease fluorescence, 24 h | Potency, µM (doses to about 56.7 µM), actives largely listed as cytotoxic | actives 0.49% (n = 400,000) | AID 651635, 2014; note: nearly all actives have a fitted effect of over 40% in size
Numbers stand for hits; . = inactive; ? = inconclusive; / = no result shown; ! = a repeat was not active. Shown are actives, neighbours in structure and some others; about 5.9% of the full set was active somewhere. Calls come from the whole dose curve; as a rule, active = well fitted curve in the direction sought with a large enough effect; inconclusive = small, poorly fitted or top-dose-only effect, or another doubt; inactive = no such curve, though single readings can be large; an effect the other way counts as inactive or inconclusive.

SMILES	HepG2 viability	KB-3-1 tox	TGFb inhibitor	KB-V1 MDR tox	ATXN2 expr inh	S2 tox
O=C(c1noc2c1CCc1ccccc1-2)N1CCOCC1	.	.	.	16µM	.	.
CCOc1nc(SCCOc2ccc(Cl)cc2Cl)nc(N(C)C)n1	.	.	.	21µM	.	.
C=Cc1ccc(Cn2c(C)c(C(=O)NCc3ccc(C#N)cc3)sc2=O)cc1	.	?	.	18.4µM	?	.
Cc1cc(Cl)ccc1NC(=O)CCCn1nc(C)c2c(C)n(-c3ccccc3)nc2c1=O	.	.	.	.	.	.
Cn1nnnc1SCCNCc1ccc(OCc2ccccc2)cc1	.	.	.	?	.	.
Cc1cccnc1-c1cccc2c1OC(CNC(=O)Cc1c(C)noc1C)C2 (stereo not given)	/	/	/	/	/	.
CSC1=NSC2=NC(=O)/C(=C\c3cccs3)C(=N)N12	.	?	?	4.6µM	.	.
COc1ccc(C)cc1NC1(c2ccccc2)C(=O)c2ccccc2C1=O	.	.	.	?	.	.
Cc1ccccc1NC(=O)c1cccc(N2C(=O)C3CCCCC3C2=O)c1 (stereo not given)	.	.	.	.	.	.
Cc1cc[n+](CC(=O)c2ccc(NC(=O)c3ccccc3)cc2)c2ccccc12	.	10µM	.	.	.	?
Cc1nc(NCCc2ccc(F)cc2)c(C#N)c(C)c1[N+](=O)[O-]	.	.	.	.	.	?
C=CCC[C@@H](Cc1ccc(F)cc1)C(=O)OC[C@H](Cc1c[nH]c2ccccc12)NC(=O)[C@@H](CC=C)CC(=O)N[C@H](CO)Cc1ccccc1	13µM	.	?	?	.	?
COc1ccc(-c2nnc(CSc3nc4ccccc4c(=O)n3C)o2)cc1OC	.	.	.	3.66µM	.	.
CC1CCCN(c2nc3c(c(=O)n(C)c(=O)n3C)n2CCSc2nc3ccccc3s2)C1 (stereo not given)	.	?	.	10.3µM	.	.
Cc1ccc(N)cc1O	.	?	?	.	?	?
COc1ccc(-c2cc(=O)c3ccccc3[nH]2)cc1	.	.	?	.	.	.
CCOC(=O)N/N=C/c1cc(C)n(-c2cccc3ccccc23)c1C	.	.	.	?	.	?
COC(=O)C1=C(Cn2cnc3ccccc32)NC(=O)NC1c1cc(C)ccc1C (stereo not given)	.	.	.	.	.	.
CCCc1cc(=O)[nH]c(SCCc2ccccc2)n1	.	?	.	16µM	/	.
COc1ccc(CC2C(=O)Nc3ccc(Br)cc32)cc1OC (stereo not given)	16µM	/	.	/	/	/
Cc1cc(C)c(S(=O)(=O)N2CCCOC2CNC(=O)C(=O)NCc2cccs2)c(C)c1 (stereo not given)	.	.	.	18µM	.	.
CCOc1ccccc1CNC(=O)Cc1ccc(NC(=O)N2CCCCc3ccccc32)cc1	.	.	?	.	.	.
COc1ccc(Nc2cc(C)nc3nc(C)nn23)c(OC)c1	.	.	.	.	.	.
COCCNc1nc(NCCNC(C)=O)c2sc(-c3ccccc3)cc2n1	.	.	.	.	.	.
Cc1ccc(C)c(CSc2nnc(C)n3c2cc2sccc23)c1	.	/	?	/	/	/
SMILES	HepG2 viability	KB-3-1 tox	TGFb inhibitor	KB-V1 MDR tox	ATXN2 expr inh	S2 tox
O=c1cc2oc3cc(O)c(O)cc3c(-c3ccccc3O)c-2cc1O	.	.	.	.	/	.
Cc1cccc(N=C2NN=C(c3c(C)[nH]c4ccccc34)CS2)c1	.	.	.	?	28.2µM	?
CCCCNC(=O)CC(C(=O)N1CCc2ccccc21)n1ccnc1 (stereo not given)	.	.	.	.	.	.
COc1ccc(C)cc1Nc1cc(C)nc2nc(C)nn12	.	8.2µM	.	?	.	.
COc1ccc(/C=C2\SC(=O)N(CCNC(=O)C3=COCCO3)C2=O)cc1	.	2.9µM	.	2.6µM	.	?
CCN1CCN(C(=O)c2cnn(-c3ccc(F)cc3)c2-n2cccc2)CC1	.	.	.	.	.	.
O=S(=O)(Nc1cccc2ccccc12)c1cccs1	.	.	.	.	.	.
COc1cc(N=c2c([N+](=O)[O-])nn(-c3ccc4c(c3)OCCO4)n2O)cc(OC)c1	.	?	?	6.5µM	.	.
O=C(CC1CCCCC1)c1c(O)c2ccccc2oc1=O	.	5.8µM	.	.	.	.
CC(C)c1ccc(-n2c(-c3ccccc3)c[n+]3c2CCc2ccccc2-3)cc1	.	2.6µM	?	.	?	?
Cc1cccc(NCc2nnc(-c3ccccc3)o2)c1C	.	.	.	18µM	.	.
CC(C)OP(=O)(OC(C)C)C(NC(=O)c1ccc(Br)cc1)c1ccccc1 (stereo not given)	.	?	.	3.66µM	.	.
COc1ccc(NC(=O)CN2CCCN(S(=O)(=O)c3ccc(Br)cc3)CC2)c(OC)c1	.	?	?	?	.	?
COc1ccc(NC(=O)c2cc3cc(C)ccc3[nH]2)cc1	.	.	.	.	.	.
O=C(NC(=Nc1nc2ccccc2o1)NC(=O)c1ccccc1)c1ccccc1	.	.	.	.	.	.
COCCCNC(=O)CSc1c2c(nc3ccc(Cl)cc13)CCCC2	.	.	13µM!	.	/	.
CC1(C(=O)NCC2CC2)Cc2c(-c3cccc(C(F)(F)F)c3)ccnc2O1 (stereo not given)	.	?	?	?	.	.
CCCCC[C@H]1CN(C2CCCCC2)C(=O)[C@@H]1CC(=O)NCc1ccccc1	15.8µM!	?	11.2µM	?	?	/
OCCN1CCN(Cc2ccc3c(c2)CN(Cc2cccn2-c2ccccn2)CCO3)CC1	/	/	/	/	/	.
